Screening results: PubChem, National Center for Advancing Translational Sciences (NCATS)
HCV inh = inhibitors of hepatitis C virus infection; Huh7.5.1 HCVcc-Cre infection, luciferase reporter, 44 h; Potency, µM (highest dose often 41.8 µM), for the others: top-dose activity change, negative = inhibition, hits mostly inhibitors; 3.4% of 340,000 active; AID 651820; active means well fitted inhibition curve with a large enough effect; inconclusive means small, poorly fitted or top-dose-only effect, or another doubt; inactive means no such curve, though single readings can be large or run the other way; further: potency means the concentration at half of the fitted maximal effect
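Infectious HCV cell culture screen: compound-treated cells (1,000/well, pre-plated 4 h) are infected with HCVcc-Cre at roughly 0.5 moi and grown 44 h. Infection is quantified by luciferase signal after 15 min substrate incubation at room temperature.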
Marburg entry inh = blocks Marburg virus binding to or entry into cells; Marburg virus pseudotyped entry inhibition, cell reporter; Potency, µM (highest dose often 37.8 µM), without a hit: top-dose activity change, negative = inhibition, actives largely listed as inhibitors; 1.8% of 300,000 active; AID 540276; calls by dose curve; tested in HEK293 cells; further: potency means the concentration at half of the fitted maximal effect
HCMV antiviral = inhibitors of human cytomegalovirus | HFF cells, HCMV-luciferase reporter, 72 h; hits give low values | activity change, negative = inhibition, % at 57.5 µM | 4.5% of 410,000 active; in the data active means activity change below about -60%; inconclusive means no clear call, values can overlap the other calls; inactive means above about -39%
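Human foreskin fibroblasts infected with luciferase-reporter HCMV at MOI 1 PFU/cell, compounds at two doses. Luciferase measured 72 h post infection; normalized to buffer-only basal and Salinomycin (10uM) controls.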
Lassa entry inh = Lassa virus entry inhibition; Potency, µM (highest dose often 37.9 µM), inactives show at the highest dose activity change, negative = inhibition, hits mostly inhibitors; 1.2% of 300,000 active; AID 540256; Lassa virus pseudotype entry inhibition, cell reporter; calls by dose curve; tested in HEK293 cells; further: potency means the concentration at half of the fitted maximal effect; nearly all actives have a fitted effect of over 50% in size
FMDV antiviral = foot and mouth disease virus antiviral activity; 1.2% of 410,000 active; Potency, µM (highest dose often 57.9 µM), for the others: at the top dose activity change, negative = inhibition, actives largely listed as inhibitors; FMDV antiviral cell-based qHTS; calls by dose curve; tested in HEK293T cells; further: read-out not given here; potency means the concentration at half of the fitted maximal effect; nearly all actives have a fitted effect of over 45% in size
Active calls of the source: *; ? = inconclusive; . = no result shown; + = active, no number; [ ] = another dose, or the depositor's remark. This is a sample that favours compounds with a hit; in the whole collection about 7.9% have one here. On the % scale 0 is the no-effect control and ±100 the full control effect.

SMILES | HCV inh | Marburg entry inh | HCMV antiviral | Lassa entry inh | FMDV antiviral
Cc1ccc2c(c1)cc(C(=O)NCc1ccccc1)n2C | 8% | 0.63µM* | -71* | ? | 8%
CCOC(=O)Cc1csc(NC(=O)Nc2ccc(Cl)cc2)n1 | 11µM* | ? | 3 | ? | ?
Cc1ccc(C)c(C(=O)NCCN(C)C)c1 | 1% | 9% | 60 | -2% | 8%
C#CCN(C[C@@H]1[C@@H](OC(=O)NC2CCCC2)[C@@H](OC(=O)NC2CCCC2)Cn2c(=O)ccc(=O)n21)S(=O)(=O)c1ccc(C)cc1 | . | . | -101* | . | ?
NC(=O)C[C@H](N)c1cn([C@@H](CC(N)=O)C(=O)N2CCNCC2)nn1 | 27% | . | -60* | . | -11%
Cc1cc(-n2c(C)cc(C(=O)CSc3nncn3C(C)C)c2C)no1 | 6% | -2% | -97* | 2% | 9%
Cc1ccc(-n2nc3c(N4CCC(C(=O)NC5CCCCC5)CC4)nnc(C)c3c2C)cc1 | . | . | -8 | 16%[46.1 µM] | -9%
O=C(COc1ccccc1F)Nc1ccc2nc(SCC(=O)N3CCCC3)sc2c1 | . | ? | -63* | 3%[46.1 µM] | ?
OC[C@@H]1CN(Cc2ccc(-c3ccccc3)cc2)C[C@H](n2cnc3c(Nc4ccccc4)ncnc32)O1 | . | . | -65* | . | 32µM*
CCOC(=O)CSc1nnc2n(-c3ccccc3)c(=O)c3c4c(sc3n12)CC(C(C)(C)C)CC4 (stereo not drawn) | . | 4%[46.1 µM] | 35 | -2%[46.1 µM] | -11%
Cc1c(C(=O)NCC(c2ccc(Cl)cc2)N2CCOCC2)oc2ccccc12 (stereo not drawn) | . | -29%[46.1 µM] | 22 | -18%[46.1 µM] | -22%
COc1ccc(-c2csc3ncnc(N4CCN(c5ccccc5OC)CC4)c23)cc1 | 11µM* | ? | -17 | ? | ?
CC(=O)N1CCc2cc(Br)cc(S(=O)(=O)CCC(=O)N3CCN(c4cccc(C)c4C)CC3)c21 | . | 5%[46.1 µM] | ? | -26%[46.1 µM] | 0%
CCOC(=O)c1ccccc1NC(=O)CSc1ncc(CO)n1Cc1ccc(C)cc1 | . | . | 12 | ? | -21%
O=C(Nc1cccnc1)c1ccc(N2CCCC2)c([N+](=O)[O-])c1 | 11µM* | 22%[46.1 µM] | 4 | 12% | 44%
CSc1nnc(NC(=O)c2nc(S(=O)(=O)Cc3ccccc3)ncc2Cl)s1 | 13µM* | ? | -102* | ? | 6.3µM*
CN(C)c1ccc(CNC(=O)Cn2ccc3cc(S(=O)(=O)N4CCCCCC4)ccc32)cc1 | . | . | -8 | 5%[46.1 µM] | 0%
CCc1cccc(CC)c1NC(=S)NCCc1ccc(O)c(O)c1 | -21% | . | -14 | . | -2%
CCN(CC)C(=O)C1CCCN(Cc2ccccc2)C1 (stereo not drawn) | 19% | 3% | 2 | 16% | .
COc1cc(NC(=O)c2cccc3c(-c4cccnc4)coc23)cc(OC)c1OC | . | . | -39 | . | 13µM*
COc1ccc(-c2csc3ncnc(NCCCO)c23)cc1 | ? | ? | -68* | 8%[46.1 µM] | ?
O=C(Nc1cccc(S(=O)(=O)NC2=NCCCCC2)c1)c1cc(-c2ccccc2Cl)nc2ccccc12 | ? | ? | -64* | -26% | -17%
Nc1ccc(-c2ccc3ccccc3n2)cc1 | . | 6.3µM* | . | ? | .
c1ccc(-c2cc3nc(NCC4CC4)nc(NCC4CCCCC4)c3s2)cc1 | . | . | -92* | . | ?
CCNc1ncc2nc(-c3ccc(Cl)cc3)c(=O)n(C[C@H]3CCCO3)c2n1 | . | . | . | . | -15%
SMILES | HCV inh | Marburg entry inh | HCMV antiviral | Lassa entry inh | FMDV antiviral
CC(C)CCn1c(=O)c2ccccc2n2c(CN3CCCC3)nnc12 | -2% | 17%[46.1 µM] | -20 | 3%[46.1 µM] | -2%
COc1ccc(C)cc1NC(=O)CC1COc2ccccc2O1 (stereo not drawn) | -8% | ? | -61* | -9% | -16%
Cc1c(C(=O)c2ccc3ccccc3c2)c2cccc3c2n1[C@H](CN1CCOCC1)CO3 | . | . | . | . | -15%
CN(C)S(=O)(=O)c1ccc(C(=O)Nc2ccccc2[N+](=O)[O-])cc1 | 2% | 0% | -65* | -2% | -24%
Cc1nnc(N2CCCC(C(=O)Nc3cc(F)ccc3F)C2)c2nn(-c3ccccc3)c(C)c12 (stereo not drawn) | 11µM* | . | -21 | -20%[46.1 µM] | -10%
O=c1c2ccc(Cl)cc2nc(-c2cccc(C(F)(F)F)c2)n1O | ? | ? | -103* | 2.5µM* | ?
COc1cc2c(cc1OC)C(COc1cc(C)cc(C)c1)N(C(=O)COc1ccccc1)CC2 (stereo not drawn) | . | . | -26 | ? | ?
OCc1ccc(-c2nn(Cc3ccccc3)c3ccccc23)o1 | ? | 2.6µM* | ? | 2.9µM* | -1%
Cc1ccc(S(=O)(=O)N(C)C)cc1NC(=O)c1ccc(OC(F)(F)F)cc1 | 0% | 8% | 3 | 0% | -13%
COc1ccc(NC(=O)c2ccccc2)cc1 | 0.56µM* | . | -18 | . | 51%
O=c1c2cccc3c2c(nn1CN1CCOCC1)-c1ccccc1-3 | ? | ? | . | ? | -11%
COc1ccc(CCn2c(=O)c3cccnc3n(CC(=O)Nc3c(C)cc(C)cc3C)c2=O)cc1OC | . | -3%[46.1 µM] | 3 | . | -18%
Cc1ccc(-c2nc3sc(CCNC(=O)c4ccc(Br)o4)c(C)n3n2)cc1 | . | . | 57 | ? | 8%
CCN(c1ccccc1)S(=O)(=O)c1nnc(NC(=O)C(C)Oc2ccccc2)s1 (stereo not drawn) | . | . | -5 | ? | -12%
COc1cccc2cc(-c3nc4sc(C(=O)Nc5ccc(F)cc5F)c(C)c4c(=O)[nH]3)c(=O)oc12 | . | . | + | -3%[46.1 µM] | 7%
c1ccc(-c2cnnc3ccccc23)cc1 | 11µM* | . | -3 | . | -26%
Cc1cc(C)c(NC(=S)NC(=O)c2ccc(-c3ccccc3)cc2)c(C)c1 | 3% | ? | -84* | 8.9µM* | ?
O=C(NCCc1ccccc1)c1cc(S(=O)(=O)N2CCCC2)ccc1F | -27% | . | + | . | 22%
CCc1ccc(NC(=O)Cn2c(=O)c3cc(Cl)ccc3n3nncc23)cc1 | . | ? | 14 | 1%[46.1 µM] | 0%
COc1ccc(NC(=O)C2(C)Cc3c(-c4cccc(NC(C)=O)c4)ccnc3O2)cn1 (stereo not drawn) | . | . | -72* | . | -16%
COc1ccc(NC(=O)c2cncc(Br)c2)cc1S(=O)(=O)N1CCCCC1 | ? | ? | ? | ? | 20µM*
COc1ccccc1CCC(=O)N1CCOc2c(cc(-c3cnc4ccccc4c3)cc2OC)C1 | . | . | . | . | -9%
